Measurements published in the supplement of paper PMC3334620.
Whole data set: some 33,000 sequences, median “E-score (-0.5 to 0.5)” near -0.0059, cut for the highest 2% near 0.26. The entries come from a sample that favours the highest values as a whole.

These sequences were tested against T1, Cin5 (UniProt P40917) (assay: PBM E-score (8-mer binding enrichment) (E-score (-0.5 to 0.5)); higher = stronger / more preferred TF binding). Settings: protein concentration: 100 nM; construct: GST-full length.
T1 sequence: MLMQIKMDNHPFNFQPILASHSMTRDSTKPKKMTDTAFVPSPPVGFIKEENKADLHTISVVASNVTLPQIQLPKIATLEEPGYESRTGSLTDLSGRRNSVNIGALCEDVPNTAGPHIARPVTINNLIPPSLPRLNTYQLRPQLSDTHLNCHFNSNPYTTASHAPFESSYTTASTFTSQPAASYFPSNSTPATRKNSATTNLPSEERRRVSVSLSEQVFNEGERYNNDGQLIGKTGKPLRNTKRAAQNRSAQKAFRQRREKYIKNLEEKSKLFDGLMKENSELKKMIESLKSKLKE
Protocol: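 Universal 'all 10-mer' protein binding microarrays (Agilent AMADID 015681) probed with GST-tagged S. cerevisiae TFs (full-length or DBD) made by in vitro transcription/translation (PURExpress), about 100-200 nM. Bound TF was detected with fluorescent anti-GST. Each ungapped 8-mer (which stands for itself and its reverse complement) is scored by the PBM enrichment score (E-score), a modified Wilcoxon-Mann-Whitney statistic from -0.5 to +0.5, computed with the Universal PBM Analysis Suite. Scale: above 0.35 generally sequence-specific binding.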

| Sequence | PBM E-score |
| --- | --- |
| CAGCTATC | -0.0573 |
| GAGCTTTA | -0.0441 |
| ATCCCGCC | 0.0426 |
| ATAGGCCG | -0.185 |
| AGCTATTG | 0.01 |
| AAGACCCG | -0.133 |
| CCCTATTA | -0.0143 |
| CTTATATA | 0.348 |
| CATGTTGA | 0.293 |
| CGCGTCGA | 0.0758 |
| ACCTCATC | 0.0947 |
| AGAGCCTG | -0.163 |
| CACGGGTA | -0.0916 |
| ATGTACAT | 0.205 |
| ATAATCGC | 0.187 |
| AGCTTACG | 0.337 |
| CCCCTCTC | -0.318 |
| ATTATACA | 0.123 |
| ACATCATA | 0.258 |
| ATAATCCA | 0.225 |
| AATCGCTG | -0.0284 |
| AACATAAG | 0.328 |
| ATTACACG | 0.0848 |
| TGGCCTAA | -0.0968 |
| ACTTACTA | 0.108 |

| Sequence | PBM E-score |
| --- | --- |
| GTCGCGAA | -0.0343 |
| CCTATTAC | 0.0787 |
| GAATATCA | 0.174 |
| TCCGCTAA | -0.0291 |
| GCACTGAA | -0.0379 |
| ACCAATGC | 0.0593 |
| CATCCCTA | 0.122 |
| AAAATGGA | 0.29 |
| AGACAATC | 0.112 |
| CTTTGGTA | -0.205 |
| ATTTCCTC | 0.09 |
| AGCTGTTC | -0.0725 |
| GAATAATC | 0.221 |
| GGAGCTAC | -0.236 |
| CTATTGAG | 0.144 |
| ACTGGGAT | 0.0399 |
| CGCTTACC | 0.15 |
| CCTGCAAG | -0.215 |
| CAACAGTA | 0.0302 |
| CAGGCAAC | -0.0103 |
| TGGTAACA | -0.0163 |
| CAGTCCGA | -0.0341 |
| AGAGAGCC | -0.283 |
| GAACGTAC | -0.115 |
| AATAAATG | 0.269 |

| Sequence | PBM E-score |
| --- | --- |
| ATTGGTGC | 0.134 |
| GATATGTA | 0.189 |
| ATCCGGCA | 0.0463 |
| AGTTTTTG | 0.107 |
| CGGGCGTA | -0.132 |
| ATCAGTGG | 0.0229 |
| CAAACTAA | 0.266 |
| ATAACATG | 0.0972 |
| AATACAAA | 0.342 |
| GACTTGAC | -0.208 |
| GAATATAA | 0.112 |
| CTGGGACC | -0.316 |
| ATTACGCA | 0.25 |
| ATGCCCCA | -0.0481 |
| CCGTTACG | 0.0353 |
| AATACTAT | 0.214 |
| GGTATACC | -0.0512 |
| GAGTATCA | -0.0396 |
| CAAGAACA | -0.0469 |
| GGCTCTAA | 0.0226 |
| ACAGAACA | 0.136 |
| GTAAAAGA | 0.0603 |
| CATAGTAC | 0.0648 |
| CGTGCTTA | 0.273 |
| AACCAAAA | 0.204 |

| Sequence | PBM E-score |
| --- | --- |
| CATCCACG | 0.0707 |
| ATTAGTAG | 0.0962 |
| TCGTAAGA | -0.00999 |
| CCCACCCC | 0.24 |
| ATATAACA | 0.284 |
| CCAGATTA | 0.225 |
| TCTAATAA | 0.0206 |
| GGCGCGGA | -0.189 |
| AGGTAATA | 0.296 |
| AAGGTGAA | -0.0511 |
| CGTGAGTA | 0.0731 |
| CATGACAA | 0.0097 |
| ATGTAAGG | 0.103 |
| ACATAATG | 0.204 |
| GAGATCTC | -0.0335 |
| AGAAGGAC | -0.211 |
| GAAGATTA | 0.197 |
| ATTCCGCG | 0.261 |
| ATAATCAT | 0.377 |
| CACATAAC | -0.00529 |
| CGGATTAC | 0.122 |
| AGTCGGCA | -0.0519 |
| CAATCTGC | -0.0434 |
| ATTGATTC | 0.128 |
| AATGCGGG | 0.273 |

| Sequence | PBM E-score |
| --- | --- |
| ATAAGCGG | 0.206 |
| ATTAGTAA | 0.387 |
| CTTCAGTA | 0.0297 |
| CGCTGGGC | -0.295 |
| AGTATTCC | 0.225 |
| CCTATTAA | 0.111 |
| CTGCCCAG | -0.249 |
| CAAAAAGG | -0.138 |
| GGTAACCA | -0.151 |
| AATTATGT | 0.304 |
| CATTACGC | 0.0481 |
| GCGGATCC | -0.0308 |
| AATAATCA | 0.257 |
| CCCACTAC | 0.0221 |
| ACCACAGT | 0.181 |
| CTGCTGTC | -0.0623 |
| TAATGGTA | -0.00375 |
| CCCTGTTC | -0.265 |
| CTGCCCGA | -0.00627 |
| AATCGAGA | 0.171 |
| AATGATTA | 0.335 |
| ACGAGTCA | -0.257 |
| CTAAGCAG | 0.042 |
| CTAATCTA | 0.00395 |
| CCATAATC | 0.245 |

| Sequence | PBM E-score |
| --- | --- |
| GTGCATCA | 0.00241 |
| TCACATAA | 0.31 |
| TAGATGCA | 0.0348 |
| TAATGAGA | 0.0551 |
| GATATTCA | 0.0685 |
| CGCCGCAA | 0.0347 |
| CCCTATGA | -0.066 |
| GATGCAAC | -0.0342 |
| ATTAATAC | 0.27 |
| ATTCCACC | 0.15 |
| ATCGGAAA | 0.0538 |
| CGGCTAAG | -0.025 |
| ATACATAG | 0.159 |
| AACACTGA | 0.271 |
| AATATAGG | 0.317 |
| ATAATTAC | 0.365 |
| AAACATGT | 0.261 |
| ACCTTAGA | 0.0107 |
| ATAGTCAC | 0.129 |
| GCTCTTCA | -0.157 |
| ATGACTTA | 0.149 |
| CCAAAGCG | -0.0566 |
| CTTGTTAA | -0.0283 |
| AAATTATA | 0.262 |
| GAGGTGCA | -0.0183 |

| Sequence | PBM E-score |
| --- | --- |
| ATATTACA | 0.209 |
| CTATTACC | -0.0809 |
| GTATCAGA | -0.0398 |
| ATGCATTC | 0.163 |
| TATCTCAA | 0.261 |
| TCACCGGA | 0.0333 |
| CGTTGGGC | -0.0408 |
| CACTGCAG | -0.0359 |
| CTGATGTC | 0.184 |
| ATTATATG | 0.249 |
| CGTAAGCC | 0.39 |
| AGGCCAAC | -0.251 |
| ATTTTATA | 0.272 |
| CCACTAAC | 0.0063 |
| GTAGAATA | 0.194 |
| AATGATAG | 0.272 |
| GACATTAA | 0.0285 |
| ATTACGTC | 0.371 |
| TCGTGGAA | 0.263 |
| CGCGCCGA | -0.124 |
| AACCCCCC | -0.468 |
| CAGTGCCG | -0.0996 |
| GATACTGA | 0.124 |
| ACAGACAA | 0.28 |
| ACCTAATC | 0.311 |
